Laboratory results published in the OligoGym collection.
Note: reference of the scale not given here.

Each sequence was assayed against FCHSD2 (assay: pooled miR-30 sensor sort-seq; sequence = guide strand). Conditions: shRNA.
TAGGAATAAACAACTTTGCAGG was tested, and the sensor-assay potency score (higher = more potent) was -0.656.
TATCTTCAAACTCTTCGCCTTC was tested, and the sensor-assay potency score (higher = more potent) was -0.452.
With TGCTTTAGCAGGTCCAACCGGG the sensor-assay potency score (higher = more potent) was -0.504.
TTTCTGATTCTAACTGTCGGCT gave a sensor-assay potency score (higher = more potent) of -0.5.
Sequence TTTAGCTAAATCTTTCACTGTC has a sensor-assay potency score (higher = more potent) of 1.33.
Work on TAGCTTTGGAATTACACTCAGA yielded a sensor-assay potency score (higher = more potent) of -0.799.
For TTATCTTCAAACTCTTCGCCTT, the sensor-assay potency score (higher = more potent) was -0.0794.
Sequence TTTTCTTGCAAAAACAGCTGAA has a sensor-assay potency score (higher = more potent) of -0.0894.
With TTCGGTATCTGCATTAAGCGAG the sensor-assay potency score (higher = more potent) was 0.0519.
With TTTAAGCTTCTCACTGTCCTTG the sensor-assay potency score (higher = more potent) was 0.228.
TAACTTTACACTTGCCTTCTGT gave a sensor-assay potency score (higher = more potent) of -0.129.
TTCTGTTCTAGCTCTGCTCGGC gave a sensor-assay potency score (higher = more potent) of -0.12.

What follows are sequences tested against FCRL4 in the same assay as above. Conditions: shRNA.
In the case of TACATCAACATACAACGACTGA, the sensor-assay potency score (higher = more potent) is reported as -0.697.
With TAGACAACTGAGACATCCTTAT the sensor-assay potency score (higher = more potent) was -0.682.
Work on TAGGCTGAGAGTCTGTAGCTTT yielded a sensor-assay potency score (higher = more potent) of 0.173.
For TATTTGAACTTGCTTGTGGGAT, the sensor-assay potency score (higher = more potent) was -0.378.
With TTATTTTGAAATTTGATCTAAA the sensor-assay potency score (higher = more potent) was -0.106.
TTCTCTGTTGCATAGAACTGAA showed a sensor-assay potency score (higher = more potent) of -0.545.
TGTTATTTGAACTTGCTTGTGG showed a sensor-assay potency score (higher = more potent) of 0.392.
Sequence TTATTTGAACTTGCTTGTGGGA has a sensor-assay potency score (higher = more potent) of -0.64.
In the case of TTGCATAGAACTGAAATCCATT, the sensor-assay potency score (higher = more potent) is reported as -0.778.
Sequence TAGAACTGAAATCCATTGCAAG has a sensor-assay potency score (higher = more potent) of -0.914.
For TAGAGCTGATCTTTCCAGCTGA, the sensor-assay potency score (higher = more potent) was 0.365.
TTATCCTCTAGAAGTGTCCTGG gave a sensor-assay potency score (higher = more potent) of 0.145.
